Compound activity deposited in PubChem by Broad Institute.
ROS inducer: cancer cell ROS induction; U2OS ROS induction, H2DCF-DA fluorescence; hit rate 2% among 46,000; ROS induction (% of piperlongumine), % at 10 µM; AID 624156; in the data active = ROS induction above about 79%, passing the limit was not always enough
Each line names hits and unclear results; the compound was inactive in the other large screens. The sample as a whole holds a higher share of hits than the screen did.

COc1ccc(S(=O)(=O)Nc2cccc3c2O[C@H](CN(C)Cc2ccc(Cl)c(Cl)c2)[C@@H](C)CN([C@H](C)CO)C3=O)cc1	none
Cc1nc2ccc(S(=O)(=O)NC(C(=O)Nc3ccccc3C)c3ccccc3)cc2s1 (stereo not given)	none
COc1ccc(S(=O)(=O)N(C)CC(=O)Nc2ccccc2OC)cc1Cl	none
COc1ccc(-c2cc(-c3ccccc3)c(C#N)c(SCS(=O)Cc3ccccc3)n2)cc1 (stereo not given)	ROS inducer 87
COC(=O)c1ccc(-n2nnnc2SCCCC(=O)c2ccc(F)cc2)cc1	none
C[C@H]1CN([C@@H](C)CO)C(=O)c2cccc(NC(=O)C3CCCCC3)c2O[C@H]1CN(C)Cc1ccc(Oc2ccccc2)cc1	none
Cc1ccc(S(=O)(=O)N(C)CC(=O)Nc2cc(Cl)ccc2Oc2ccccc2)cc1	ROS inducer 90
CC(C)c1ccccc1NC(=O)c1cc2ccccc2o1	none
Cc1ccccc1NC(=O)Nc1ccc(OCc2ccccc2)cc1	none
CCN1C(=O)/C(=C\c2ccc(N(C)C)cc2Cl)OC1=S	ROS inducer 928.5
O=C(Cn1cnc2c(nnn2-c2cccc(Cl)c2)c1=O)OCc1ccccc1	none
O=C1N(Cc2ccccc2)Cc2ccccc2[C@H]2OC(c3ccc(OCCCO)cc3)=N[C@@]12CCS(=O)(=O)c1ccccc1	ROS inducer 243
CC(C)(C)c1csc(Cc2ccccc2Cl)n1	none
C[C@H](CO)N1C[C@H](C)[C@@H](CN(C)Cc2ccc(-c3ccccc3)cc2)Oc2ccc(N(C)C)cc2C1=O	ROS inducer 94
CCCCn1c(C(F)(F)F)nc2c(=O)oc3ccccc3c21	none
C=CC[C@]12N=C(c3ccc(OCCCO)cc3)O[C@H]1c1ccccc1CN(CCS(=O)(=O)c1ccccc1)C2=O	none
Cc1ccc(S(=O)(=O)N(C)C[C@@H]2Oc3ccc(NC(=O)Nc4ccccc4)cc3CC(=O)N([C@H](C)CO)C[C@@H]2C)cc1	none
O=S(=O)(C1=CC23CCCC2(C=C(S(=O)(=O)c2ccc(Cl)cc2)C3)C1)c1ccc(Cl)cc1 (stereo not given)	ROS inducer 81
O=C(CSc1nnc(-c2ccccc2O)n1-c1ccccc1)N1CCN(c2ccccc2)CC1	none
CC(C)(C)SCC(O)Cn1c2ccc(Cl)cc2c2cc(Cl)ccc21 (stereo not given)	none
COC(=O)c1ccccc1NC(=O)c1nc2nc(C)cc(C(F)F)n2n1	none
O=C(CSc1nc2ccccc2s1)NCCC12CC3CC(CC(C3)C1)C2	none
C[C@@H]1CN([C@@H](C)CO)C(=O)c2cccc(NC(=O)C3CC3)c2O[C@@H]1CN(C)Cc1ccc(Oc2ccccc2)cc1	none
CCOC(=O)Nc1cccc2nsnc12	none
C=CCNC(=O)c1cc(-c2ccc(C)c(C)c2)nc2ccccc12	none
CCOC(=O)C1=C(SCc2ccccc2)NC(=O)C(C#N)C12CCCCC2 (stereo not given)	none
FC(F)(F)c1cc(Oc2ccc(Cl)cc2)c2cc(Cl)ccc2n1	none
C[C@@H]1CCCCO[C@H](CN(C)C(=O)CCCN(C)C)[C@@H](C)CN([C@H](C)CO)C(=O)c2cc(NC(=O)C3CCCCC3)ccc2O1	ROS inducer 105
CSc1nnc2nc(C)cc(C)n12	none
C[C@@H]1CCCCO[C@@H](CN(C)C(=O)c2ccccc2)[C@@H](C)CN([C@H](C)CO)C(=O)c2cc(NS(=O)(=O)c3ccc(Cl)cc3)ccc2O1	none
COC(=O)c1ccccc1NC(=O)c1c(C)nn(-c2ccccc2)c1-n1cccc1	ROS inducer 126
O=C(NCC(O)CO)[C@@]1(CCS(=O)(=O)c2ccccc2)N=C(c2ccc(OCCCO)cc2)O[C@H]1c1ccccc1 (stereo not given in full)	none
C[C@H]1CN([C@@H](C)CO)C(=O)c2cccc(NS(=O)(=O)c3cccs3)c2O[C@H]1CN(C)Cc1ccccc1	none
Cc1cc(C)cc(CC(c2nc3ccccc3[nH]2)C(C)c2nc3ccccc3[nH]2)c1 (stereo not given)	none
CC(=O)N/C(=C/c1ccccc1)C(=O)Nc1ccc(I)cc1	none
CC(C)Oc1ccc2c(C(F)(F)F)cc(=O)oc2c1	none
Cc1ccc(Cn2c(=O)cc(C(=O)NC3CCCCC3)c3ccccc32)cc1	none
Nc1cc(C(F)(F)F)ccc1Oc1ccc(C2CCCCC2)cc1	none
C[C@@H]1CN([C@H](C)CO)C(=O)Cc2cc(NC(=O)Cc3cn(C)c4ccccc34)ccc2O[C@@H]1CN(C)CC1CC1	ROS inducer 123.8
Cc1ccc(S(=O)(=O)N(C)C[C@@H]2Oc3ccc(NC(=O)Nc4ccccc4)cc3CC(=O)N([C@H](C)CO)C[C@H]2C)cc1	none
Cc1ccc(CNC(=O)c2cc(=O)[nH]c3ccc(Br)cc23)cc1	none
Cn1c(CNC(=O)c2cccs2)nnc1SCc1ccccc1	none
CCOC(=O)c1cnc2cc(C(F)(F)F)ccc2c1N1CC(C)CC(C)C1 (stereo not given)	none
COc1cc(-c2oc3cc(O)cc(O)c3c(=O)c2O)ccc1O	none
COc1ccc(S(=O)(=O)Nc2cncc(C(=O)NCc3ccc(C)cc3)c2)cc1	none
COC(=O)c1sc(S(=O)(=O)NC23CC4CC(CC(C4)C2)C3)c(C(=O)OC)c1C	none
Cc1ccccc1NS(=O)(=O)c1ccc2[nH]cc(C(=O)N(C)Cc3ccccc3)c(=O)c2c1	none
Cc1ccc([N+](=O)[O-])cc1NC(=O)CN(C)S(=O)(=O)c1ccc(Cl)cc1	none
C[C@H]1CN([C@@H](C)CO)C(=O)c2cc(NC(=O)Nc3ccc(C(F)(F)F)cc3)ccc2O[C@@H]1CN(C)C(=O)Nc1ccc2c(c1)OCO2	none
COc1ccc(S(=O)(=O)Nc2cccc3c2O[C@H](CN(C)Cc2ccc(Oc4ccccc4)cc2)[C@H](C)CN([C@@H](C)CO)C3=O)cc1	ROS inducer 110
C[C@@H]1CN([C@@H](C)CO)C(=O)c2cc(NC(=O)NC3CCCCC3)ccc2O[C@H]1CN(C)Cc1ccc(-c2ccccc2)cc1	none
C[C@@H]1CCCCO[C@@H](CN(C)C(=O)C2CCCCC2)[C@@H](C)CN([C@H](C)CO)C(=O)c2cc(NS(C)(=O)=O)ccc2O1	ROS inducer 91
COC(=O)c1[nH]nc2c1C(=O)N(c1ccc(F)cc1)C2=O	ROS inducer 260.1
C[C@@H]1CN([C@H](C)CO)C(=O)c2cccc(NC(=O)C3CC3)c2O[C@@H]1CN(C)Cc1ccc(-c2ccccc2)cc1	none
C[C@H]1CN([C@@H](C)CO)C(=O)c2cc(NC(=O)Nc3ccc4c(c3)OCO4)ccc2O[C@@H]1CN(C)C(=O)Nc1ccc(C(F)(F)F)cc1	none
C=CC[C@]12N=C(c3ccc(OCCCO)cc3)O[C@H]1c1ccccc1N(CCS(=O)(=O)c1ccccc1)C2=O	none
C[C@@H]1CN([C@H](C)CO)C(=O)Cc2cc(NC(=O)Cc3cn(C)c4ccccc34)ccc2O[C@@H]1CN(C)C	none
CCc1ccc(NS(=O)(=O)c2ccc3c(c2)SCC(=O)N3)cc1	none
CC1(C)Cc2c(sc3nc(CCCc4ccccc4)n(N)c(=O)c23)CO1	none
